The list is not random: actives were taken first. Their share in the collection is about 1.6%.
MOR-DOR ag: agonists of OPRM1-OPRD1 heterodimerization, primary screen, cell-based, luminescence. hit rate 0.3% among 340,000. activation, % at 9.3 µM. AID 504326, 2011. cells. Mu-type opioid receptor (Homo sapiens) + Delta-type opioid receptor (Homo sapiens), …;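 note: 0% = vehicle-treated cells and 100% = reference agonist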
m5-HT2A agonist: mouse Htr2a agonists via beta-arrestin recruitment, primary screen, cell-based, luminescence; CHO-K1 mHTR2A beta-arrestin complementation; percent of 30 µM serotonin response; hit rate 0.66% among 360,000; 5-hydroxytryptamine receptor 2A (Mus musculus), P35363; activation, % at 7.6 µM;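 active = activation above a run cutoff, the mean activation of all tested compounds plus 3 SD, cut at about 14% in these data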;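 note: 0% = plate median of compound wells and 100% = 30 µM serotonin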
Target sequence (P35363 whole entry, looked up): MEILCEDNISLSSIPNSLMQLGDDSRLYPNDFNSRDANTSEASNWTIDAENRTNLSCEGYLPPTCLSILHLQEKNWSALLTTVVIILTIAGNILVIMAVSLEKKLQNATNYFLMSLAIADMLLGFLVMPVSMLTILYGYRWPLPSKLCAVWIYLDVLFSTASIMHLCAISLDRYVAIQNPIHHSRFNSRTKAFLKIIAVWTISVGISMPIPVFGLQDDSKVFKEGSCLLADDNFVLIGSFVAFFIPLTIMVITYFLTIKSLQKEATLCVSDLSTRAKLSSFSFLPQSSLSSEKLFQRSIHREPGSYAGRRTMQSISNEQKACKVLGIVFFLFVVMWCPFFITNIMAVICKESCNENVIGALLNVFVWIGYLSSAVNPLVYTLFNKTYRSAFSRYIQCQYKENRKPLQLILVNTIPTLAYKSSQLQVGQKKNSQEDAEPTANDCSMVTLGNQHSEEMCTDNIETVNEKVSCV
HTR5A ag ctr: HTR5A agonists in luminescence cell assay, primary screen, counter-screen for OPRM1-OPRD1 heterodimer agonist project, full-deck HTS | 5-hydroxytryptamine receptor 5A (Homo sapiens), P47898 | cell-based | activation, % at 9.3 µM | hit rate 0.61% among 340,000 | AID 504692, 2011; in the data active = activation mostly above about 9.5%, no sharp cut-off; inactive = mostly below about 7.6%;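 note: 0% = cells with vehicle only and 100% = reference agonist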
HTR5A inv ctr: HTR5A inverse agonists in luminescence cell assay, primary screen, counter-screen for OPRM1-OPRD1 heterodimer inverse agonist project, full-deck HTS; HTR5A cell line, inverse agonism; 5-hydroxytryptamine receptor 5A (Homo sapiens), P47898; inhibition, % at 9.3 µM; hit rate 0.083% among 340,000; in the data active = inhibition mostly above about 23%, no sharp cut-off; inactive = mostly below about 18%;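 note: 0% = cells with DMSO and 100% = no-cell wells with DMSO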
MOR-DOR inv ag: inverse agonists of MOR-DOR heterodimerization, primary screen, cell-based, luminescence; cell-based MOR-DOR heterodimer luminescence, inverse agonism; inhibition, % at 9.3 µM; hit rate 0.21% among 340,000; AID 504357, 2011; in the data active = inhibition above about 22%, passing the limit was not always enough;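 note: 0% = cells with DMSO and 100% = wells without cells with DMSO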
MOR-DOR ag conf: agonists of MOR-DOR heterodimerization, confirmation, cell-based, luminescence | shares compounds with MOR-DOR ag | cells, luminescence complementation | activation, % at 9.3 µM | hit rate 45% among 830 | AID 504904, 2011;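 note: 0% = vehicle-treated cells and 100% = reference agonist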
HTR5A ag ctr2: HTR5A agonists in cells, counter-screen for OPRM1-OPRD1 heterodimer agonist project, cell-based, luminescence. AID 504905, 2011. activation, % at 9.3 µM. shares compounds with MOR-DOR ag. hit rate 8% among 830. HTR5A agonist counterscreen; in the data active = activation above about 17%;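 note: 0% = vehicle-treated cells and 100% = reference agonist response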
An asterisk follows results filed as active; i = inactive; · = not tested or not shown. Cut-off read from the data, not from the text of the source, unless noted: active = activation above about 18%; inactive = the rest.

SMILES	MOR-DOR ag	m5-HT2A agonist	HTR5A ag ctr	HTR5A inv ctr	MOR-DOR inv ag	MOR-DOR ag conf	HTR5A ag ctr2
CC(Sc1ccc(Cl)cc1)C(=O)Nc1ccc2c(c1)OCO2 (stereo not drawn)	-2	-4	-4	23	12	·	·
Cc1cccc(C)c1-n1nnnc1C(c1ccnc2ccccc12)N(CCN(C)C)Cc1ccccc1 (stereo not drawn)	·	-8	·	·	·	·	·
Cc1ccc(NC(=O)c2cc(S(=O)(=O)N3CCCCC3)c[nH]2)cc1C	30*	-4	-2	6	-177	14	9
CCOC(=O)C1(CCOc2ccccc2)CCN(Cc2cccc(-n3cccn3)c2)CC1	33*	-5	1	-2	-170	17	-1
COCCNC(=O)c1cc(-c2ccccc2)sc1N	·	2	·	·	·	·	·
COCCNC(=O)C1(C)CCCN(CCC(=O)c2ccc(Br)cc2)C1 (stereo not drawn)	·	0	·	·	·	·	·
CC(=O)NC(c1ccccc1)c1nc(-c2ccccc2)cs1 (stereo not drawn)	·	2	·	·	·	·	·
Cc1ccc(C(=O)C2C(c3ccc(-c4ccccc4[N+](=O)[O-])o3)NC(=O)NC2(O)C(F)(F)F)cc1 (stereo not drawn)	21*	-2	2	0	-114	4	5
CCc1ccc(CN2CCN(c3ncccn3)CC2)cc1	-2	8	2	-6	8	·	·
COc1cc(CC(=O)Nc2c(-c3ccccc3)[nH][nH]c2=O)cc(OC)c1	·	-1	·	·	·	·	·
CC(=O)C1=CCC(c2ccc(C)cc2)N(S(=O)(=O)c2ccc(Cl)cc2)C1 (stereo not drawn)	·	1	·	·	·	·	·
COC(=O)Cc1csc(Nc2ccccc2)n1	-2	3	0	-2	9	·	·
CC[C@@H](C)[C@H](CNC)NC[C@@H](Cc1cccc2ccccc12)NCCc1cccc(C(F)(F)F)c1	24*	10	9	-77	-128	-2	2
CCCNS(=O)(=O)c1ccc(OCC(=O)Nc2ccc3c(c2)OCCO3)c(C)c1	2	-7	9.6*	3	-11	·	·
CCOC(=O)C1(CCOc2ccccc2)CCN(Cc2cccn2-c2cccnc2)CC1	224*	-2	-2	5	i	240*	1
Oc1ccccc1/C=N/NC(=S)NC1CC2C=CC1C2 (stereo not drawn)	8	8	6	-13	-38	·	·
CCOC(=O)C1(CCOc2ccccc2)CCN(Cc2ccc(OC)cc2)CC1	224*	-4	-1	5	i	4	7
CCC1OC(C)Cc2[nH][nH]c(=O)c21 (stereo not drawn)	·	6	·	·	·	·	·
COc1ccc(CNC(=O)COC(=O)/C=C/c2ccc(Cl)cc2)cc1	-2	3	-3	10	11	·	·
Oc1ccccc1CNc1ccc(Br)cn1	71*	3	32*	-48	-423	60*	27*
CCC(C)C(CO)NCCCn1cnc2c(OCc3ccccc3)ncnc21 (stereo not drawn)	·	3	·	·	·	·	·
O=C1c2[nH]nc(-c3ccccc3O)c2C(c2ccc(F)cc2)N1Cc1ccco1 (stereo not drawn)	20*	1	0	0	-100	10	2
Cc1nc(N2CCN(c3ccccn3)CC2)c2c(C)c(C(=O)N3CCN(c4ccc(F)cc4)CC3)sc2n1	167*	-9	0	-1	i	239*	5
CN(C)CCCN(C(=O)c1ccc(S(=O)(=O)N(C)C2CCCCC2)cc1)c1nc2ccc(F)cc2s1	327*	-7	4	13	i	121*	2
OC(CNC1CCCc2ccccc21)COc1ccc2ccccc2c1 (stereo not drawn)	42*	-3	2	-5	-208	31*	9
Cc1ccc(/C=N/NC(=O)CSc2nnc(-c3ccc(Cl)cc3)n2-c2ccc(Cl)cc2)o1	37*	13	11	-32	-186	18	17*
